19 compounds from PubChem BioAssay (NCATS) can be followed below.

Inconclusive results are not listed. The source made the active and inactive calls. Unless noted, how the calls were made is not given here.

Test [1] is described as follows: qHTS Assay for Identifying Gametocytocidal Compounds (AID 743244; active means well fitted curve in the direction sought with a large enough effect; an effect the other way counts as inactive or inconclusive; further: potency means the concentration at half of the fitted maximal effect;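 on max response: on the % scale 0 is the no-effect control and ±100 the full control effect; actives lower the fluorescent signal which means gametocytes are killed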). To be noted: P. falciparum 3D7 stage III-V gametocytes, alamarBlue, 72 h; max response: stronger effect = lower value. The method in brief:
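Viability read-out was resazurin reduction (alamarBlue, 24 h) measured at Ex 525/Em 598 nm. Beforehand, late-stage (III-V) 3D7 P. falciparum gametocytes at 20,000 cells/well were incubated with compound 72 h at 37C under 5% CO2.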
In general terms: qHTS replaces the single test concentration by a dilution series.

Test [2] in a line: qHTS profiling of the MIPE4 collection as inhibitors of Plasmodium falciparum (3D7) proliferation (AID 743344).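 Further: scaled between DMSO vehicle wells and 0.29 µM artemisinin as full inhibition.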 Particulars: P. falciparum 3D7 in erythrocytes, SYBR Green DNA fluorescence, 72 h; at 28.5 µM (top of the series). A digest of the protocol:
(§1)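 Parasite DNA was quantified by SYBR Green I fluorescence (ex 485, em 535 nm) after overnight lysis in saponin/Triton buffer at room temperature. Cultures at 0.3% parasitemia and 2.5% hematocrit were first exposed to compound for 72 h at 37 C; signals were normalised to artemisinin (0.29 uM) and vehicle wells.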

Test [3] can be described thus: qHTS profiling of the MIPE4 collection as inhibitors of Plasmodium falciparum (DD2) proliferation (AID 743345). To be noted: P. falciparum Dd2 in erythrocytes, SYBR Green DNA, 72 h; at 28.5 µM (top of the series) unless noted. The method in brief: as §1
Test [4] can be described thus: qHTS profiling of the MIPE4 collection as inhibitors of Plasmodium falciparum (DD2) proliferation (Rep 2) (AID 743346). To be noted: P. falciparum Dd2 in erythrocytes, SYBR Green DNA, 72 h; at 28.5 µM (top of the series). A digest of the protocol:
as §1

Test [5] can be described thus: qHTS profiling for inhibitors of Plasmodium falciparum (3D7) proliferation (AID 743322).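 Further: infected erythrocytes exposed to compound for 72 h before lysis; 100% = DMSO vehicle wells and 0% = 0.29 µM artemisinin.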 Particulars: P. falciparum 3D7 proliferation; at 28.7 µM (top of the series) unless noted. The method in brief:
as §1

A short description of test [6]: qHTS profiling for inhibitors of Plasmodium falciparum (DD2) proliferation (AID 743323). To be noted: lower = more inhibition; at 28.7 µM (top of the series) unless noted. A digest of the protocol:
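P. falciparum Dd2-infected erythrocytes (0.3% parasitemia, 2.5% hematocrit) exposed 72 h at 37 C, 5% CO2. Lysis with SYBR Green, overnight at room temperature, fluorescence 485/535 nm; normalized to 0.29 uM artemisinin and DMSO.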

Test [7] can be described thus: qHTS profiling for inhibitors of Plasmodium falciparum (HB3) proliferation (AID 743324; active means well fitted curve in the direction sought with a large enough effect; an effect the other way counts as inactive or inconclusive;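 further: 100% = DMSO vehicle wells and 0% = artemisinin-treated control wells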). To be noted: Plasmodium falciparum HB3 blood-stage proliferation; at 28.7 µM (top of the series) unless noted. The method in brief:
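SYBR Green fluorescence (485 ex/535 em) of lysed cultures, incubated overnight at room temperature in the dark, quantifies parasite DNA. Infected erythrocytes at 0.3% parasitemia and 2.5% hematocrit were exposed 72 h; values normalized to DMSO and 0.29 uM artemisinin controls.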

The nature of test [8]: qHTS profiling of the MIPE4 collection as inhibitors of Plasmodium falciparum (HB3) proliferation (AID 743347).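 Further: plate controls were DMSO vehicle wells for no effect and artemisinin wells for full effect.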 To be noted: P. falciparum HB3 in erythrocytes, SYBR Green DNA, 72 h; at 28.5 µM (top of the series). A digest of the protocol:
as §1

For `C[C@@]12O[C@@H](C[C@]1(O)CO)n1c3ccccc3c3c4c(c5c6ccccc6n2c5c31)CNC4=O`, in test [1], the Potency was 5.9 µM (active).

For `C=C[C@@H]1CN2CCC1C[C@@H]2[C@@H](O)c1ccnc2ccccc12` (stereo partly specified), the parasite growth, % of DMSO control in test [2] was 15.2%. Moreover, in test [3], the parasite growth remaining, % of DMSO control (lower = more inhibition) is 21.4%. For the same compound, in test [4], the parasite growth, % of control (lower = inhibition) was 45.8%.

For the compound `Cc1c(C(=O)Nc2cccc(C(F)(F)F)c2)cc(-c2ccccc2)n1CCCN1CCOCC1`, the max response in test [1] was 12.4% (inactive). The same compound returned a remaining parasite growth % (stronger effect = lower value) in test [5] of 8.32%. Moreover, the activity, percent of control in test [6] was 17.4%. This compound gave a remaining proliferation (% of control), lower = more inhibition in test [7] of 9.01%. In test [2], this compound yielded a parasite growth, % of DMSO control of 19.9%. In addition, in test [3], the parasite growth remaining, % of DMSO control (lower = more inhibition) is 69.6%. Moreover, the parasite growth, % of control (lower = inhibition) in test [4] was 16.5%. The compound further showed a growth, % of control in test [8] of 10.9%.

Turning to `COc1ccc2c(c1)[C@]13CCCCC1C(C2)N(C)CC3` (stereo partly specified), in test [2], the parasite growth, % of DMSO control was 92.5%. Also, the parasite growth remaining, % of DMSO control (lower = more inhibition) in test [3] came to 85.3%. For the same compound, the parasite growth, % of control (lower = inhibition) in test [4] stood at 52.9%.

For `CC(=O)N(C)c1cccc(-c2ccnc3c(C(=O)c4cccs4)cnn23)c1`, the parasite growth, % of DMSO control in test [2] is 44.9%. The parasite growth remaining, % of DMSO control (lower = more inhibition) in test [3] was found to be 66.2%. In addition, in test [4], the parasite growth, % of control (lower = inhibition) came to 51.9%.

Regarding `C[C@@H]1[C@H](O)[C@@H](C)C=CC=CCCC=CC=CC=CC=C[C@H](O[C@H]2O[C@@H](C)[C@H](O)[C@@H](N)[C@@H]2O)CC2O[C@](O)(C[C@@H](O)[C@H](O)CC[C@@H](O)C[C@@H](O)C[C@@H](O)CC(=O)O[C@H]1C)C[C@H](O)[C@H]2C(=O)O`, the parasite growth, % of DMSO control in test [2] was 94.4%. Also, the parasite growth remaining, % of DMSO control (lower = more inhibition) in test [3] was 103%. Further, the parasite growth, % of control (lower = inhibition) in test [4] came to 97.5%.

`COCCn1c2c([n+](Cc3cnccn3)c1C)C(=O)c1ccccc1C2=O`: the Potency in test [1] was 0.372 µM (active).

On to `Clc1ccc(C(c2ccc(Cl)cc2)n2cc[n+](CC(OCc3ccc(Cl)cc3Cl)c3ccc(Cl)cc3Cl)c2)cc1` (stereo unspecified), for which, in test [1], the Potency is 1 µM (active).

As to `CC[N+]1(CCOC(=O)C(O)(c2ccccc2)c2ccccc2)CCCCC1`, the max response in test [1] was 2.2% (inactive).

Consider `C#C[C@]1(O)C=C[C@@H]2[C@@H]3CCC4=CC(=O)CC[C@@H]4[C@H]3CC[C@@]21CC`, for which, in test [2], the parasite growth, % of DMSO control came out at 10.4%. Further, the parasite growth remaining, % of DMSO control (lower = more inhibition) in test [3] was found to be 59.4%. Also, the parasite growth, % of control (lower = inhibition) in test [4] came to 26.2%.

On to `C[C@]12CC[C@H](O)CC1=CC[C@H]1[C@H]3CCC(=O)[C@@]3(C)CC[C@@H]12`, for which the parasite growth, % of DMSO control in test [2] was 72.2%. For the same compound, the parasite growth remaining, % of DMSO control (lower = more inhibition) in test [3] stood at 97.4%. Also, the parasite growth, % of control (lower = inhibition) in test [4] worked out at 108%.

`C[C@]12CCC(=O)C(O)=C1CC[C@@H]1[C@H]3CCC(=O)[C@@]3(C)CC[C@@H]12` returned a parasite growth, % of DMSO control in test [2] of 77.1%. Besides, the parasite growth remaining, % of DMSO control (lower = more inhibition) in test [3] was found to be 94.3%. In addition, in test [4], the parasite growth, % of control (lower = inhibition) came to 71.5%.

Regarding `COc1ccc2c(c1)CC[C@H]1[C@@H]2CC[C@]2(C)[C@@H](NCCCCCCN3C(=O)C=CC3=O)CC[C@H]12`, in test [1], the Potency is 9.35 µM (active). Further, the remaining parasite growth % (stronger effect = lower value) in test [5] was 86.3%. The activity, percent of control in test [6] is 73.1%. For the same compound, the remaining proliferation (% of control), lower = more inhibition in test [7] amounted to 50.7%. Also, the parasite growth, % of DMSO control in test [2] worked out at 62.7%. Also, in test [4], the parasite growth, % of control (lower = inhibition) was 37.3%. The same compound had a growth, % of control in test [8] of 77.6%.

Consider `CC1(N2CCC(n3c([C@@H]4CCCNC4)nc4ccccc43)CC2)CCCCCCC1`, for which the parasite growth, % of DMSO control in test [2] is 5.01%. For the same compound, the parasite growth remaining, % of DMSO control (lower = more inhibition) in test [3] was 11.2%. In test [4], the parasite growth, % of control (lower = inhibition) was determined as 19.4%.

In test [2], `COc1cc([C@@H]2c3cc4c(cc3[C@@H](O)C3COC(=O)C32)OCO4)cc(OC)c1O` (stereo partly specified) returned a parasite growth, % of DMSO control of 64.9%. In test [3], the parasite growth remaining, % of DMSO control (lower = more inhibition) was 88.5%. Further, the parasite growth, % of control (lower = inhibition) in test [4] is 64.3%. The growth, % of control in test [8] turned out to be 66.2%.

In test [2], `CO[C@H]1CCC(O[C@H]2C[C@H]([C@]3(C)CC[C@]4(C[C@H](O)[C@@H](C)[C@@H]([C@@H](C)C=C(C)C(=O)[C@H](C)C[C@H](C)C(=O)O)O4)O3)O[C@]3(O[C@@H]([C@H]4O[C@@](O)(CO)[C@H](C)C[C@H]4C)C[C@H]3C)[C@H]2C)O[C@H]1C` (stereo partly specified) returned a parasite growth, % of DMSO control of 11.2%. Also, the parasite growth remaining, % of DMSO control (lower = more inhibition) in test [3] came to 5.36%. Further, the parasite growth, % of control (lower = inhibition) in test [4] amounted to 23.1%. The same compound came in with a growth, % of control in test [8] of 8.74%.

Turning to `CC(=O)O[C@@]12CO[C@H]1C[C@H](O)[C@@]1(C)C(=O)[C@H](O)C3=C(C)[C@@H](O)C[C@@](O)([C@@H](OC(=O)c4ccccc4)[C@@H]21)C3(C)C`, the parasite growth, % of DMSO control in test [2] is 60.1%. In addition, in test [3], the parasite growth remaining, % of DMSO control (lower = more inhibition) was determined as 94.5%. Also, the parasite growth, % of control (lower = inhibition) in test [4] was determined as 42.4%.

In test [2], `CC(N[C@H]1C[C@H]1c1ccccc1)c1ccc2c(c1)OCCO2` (stereo partly specified) yielded a parasite growth, % of DMSO control of 90.6%. Moreover, the parasite growth remaining, % of DMSO control (lower = more inhibition) in test [3] came out at 74.9%. Moreover, the parasite growth, % of control (lower = inhibition) in test [4] is 64.1%.

Consider `CC(=CCCC1=CCC(C2=CC(=O)OC2O)OC1O)CCC1=C(C)CCCC1(C)C` (stereo unspecified), for which, in test [2], the parasite growth, % of DMSO control came to 15.8%. For the same compound, in test [3], the parasite growth remaining, % of DMSO control (lower = more inhibition) came to 44.2%. Also, the parasite growth, % of control (lower = inhibition) in test [4] was 72%. In test [8], the growth, % of control came out at 36%.
